Laboratory results reported in PubChem BioAssay AID651582 (Sanford-Burnham Center for Chemical Genomics, 2012).
Values joined by “and” are separate entries in the source; they are usually repeats but may differ in a detail not shown here. Identical values can stand only once. Among all 230,000 compounds or so, about 1,500 (0.65%) were called active.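 The calls were made as follows: active = pattern-corrected inhibition of lipid staining of at least 50% with the nuclear-stain viability signal not falling by more than 50%; inactive = the rest, inconclusive results apart.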 Many of the other results were omitted from the sample, so actives are more common in it than they were. A structure can be active in one record and inactive in another.

Test: inhibitors of triacylglycerol accumulation, primary screen, cell-based, uHTS, fluorescence, H9c2 (AID 651582);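 as to inhibition: 0% = DMSO wells and 100% = triacsin C control wells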
Details: H9c2 cells, Nile Red lipid (TAG) fluorescence, at 12.5 µM, cells loaded with 200 µM oleic acid; DAPI nuclei signal change (viability), lower = more cytotoxic: measured here: DAPI nuclei count viability; inhibition: stronger effect = higher value
For CC(=O)c1sc(NC(=O)c2ccc(C)cc2)nc1C, the DAPI nuclei signal change (viability), lower = more cytotoxic was -3.26% and the inhibition was -5.37% (inactive).
In the case of CCCCCC(=O)Nc1ccc2oc(-c3ccncc3)nc2c1, the DAPI nuclei signal change (viability), lower = more cytotoxic is reported as -5.68% and the inhibition is reported as 4.08% (inactive).
For Nc1ccccc1Sc1ccc(C(F)(F)F)cc1[N+](=O)[O-], the DAPI nuclei signal change (viability), lower = more cytotoxic was 8.68% and the inhibition was -15.4% (inactive).
In the case of CCCn1c(N)c(C(=O)CSc2nnc3n2CCCCC3)c(=O)[nH]c1=O, the DAPI nuclei signal change (viability), lower = more cytotoxic is reported as 5.45% and the inhibition is reported as -8.3% (inactive).
With COc1cc(OC)c2ccc(=O)oc2c1C(CCN1CCN(c2ccccc2)CC1)c1ccc2c(c1)OCO2 (stereo unspecified) the DAPI nuclei signal change (viability), lower = more cytotoxic was 10.1% and the inhibition was 25.2% (inactive).
With CC(C)C(=O)N1CCC2(CC1)Oc1ccc(F)cc1C(=O)C21CC(c2ccccc2)=NO1 (stereo unspecified) the DAPI nuclei signal change (viability), lower = more cytotoxic was -26.9% and the inhibition was 60% (active).
With COc1ccc(C(=O)OCC(=O)Nc2cc(C)on2)cc1F the DAPI nuclei signal change (viability), lower = more cytotoxic was -5.17% and the inhibition was 7.73% (inactive).
In the case of CC(=O)NCc1ccc(-c2csc(NC(=O)CCCc3nc4ccccc4c(=O)[nH]3)n2)cc1, the DAPI nuclei signal change (viability), lower = more cytotoxic is reported as 0.981% and the inhibition is reported as 12% (inactive).
With CCOC(=O)Cc1ncccc1C(=O)Nc1ccc(OC(F)(F)F)cc1 the DAPI nuclei signal change (viability), lower = more cytotoxic was -10.3% and the inhibition was -0.736% (inactive).
In the case of CCOCCC(=O)Nc1ccc2c(c1)c(=O)n(C)n2-c1ccc2ccccc2c1, the DAPI nuclei signal change (viability), lower = more cytotoxic is reported as -27.1% and the inhibition is reported as 52.9% (active).
For CCCCN(C=O)c1c(CC)nc2c(OCc3ccccc3C(=O)OC)cccn12, the DAPI nuclei signal change (viability), lower = more cytotoxic was -7.9% and the inhibition was 4.1% (inactive).
With COc1ccc(CNC(=O)C[C@H]2C[C@H](C(=O)N3CCOCC3)[C@@]3(CCC4CCCC4)c4[nH]c5ccc(Cl)cc5c4CCN3C2=O)cc1OC the DAPI nuclei signal change (viability), lower = more cytotoxic was 0.251% and the inhibition was 63.8% (active).
For O=C(Nc1nc2c(F)cc(F)cc2s1)C1COc2ccccc2O1 (stereo unspecified), the DAPI nuclei signal change (viability), lower = more cytotoxic was -6.26% and the inhibition was -0.591% (inactive).
With Cc1ccc(-c2nc3ccccc3[nH]2)cc1NC(=O)c1sc2ccccc2c1Cl the DAPI nuclei signal change (viability), lower = more cytotoxic was 17.5% and the inhibition was 58.3% (active).
In the case of CC(=O)Nc1cccc(-c2ccnc3c2CC(C)(C(=O)NCc2ccco2)O3)c1 (stereo unspecified), the DAPI nuclei signal change (viability), lower = more cytotoxic is reported as -40.5% and the inhibition is reported as 43.4% (inactive).
In the case of CC1(c2ccccc2)CC(C)(C)N(C(=O)c2cc([N+](=O)[O-])cc([N+](=O)[O-])c2)c2ccccc21 (stereo unspecified), the DAPI nuclei signal change (viability), lower = more cytotoxic is reported as -2.38% and the inhibition is reported as 54.1% (active).
For CC1O[C@@H](OC2C(O)C(C)O[C@H](OC(=O)[C@]34CCC(C)(C)C[C@H]3C3=CCC5[C@@]6(C)CC(O)C(O[C@@H]7OC(CO)C(O)[C@@H](O)[C@@H]7O)[C@@](C)(C(=O)O)C6CC[C@@]5(C)[C@]3(CO)CC4)C2O[C@H]2OC(C)[C@@H](O[C@@H]3OCC(O[C@@H]4OC(CO)C(O)[C@H](O)C4O)[C@@H](O)[C@@H]3O)[C@H](O)C2O)C(O)C(O)C1O (stereo partly specified), the DAPI nuclei signal change (viability), lower = more cytotoxic was -3.05% and the inhibition was 18.4% (inactive).
With Cc1ccccc1Nc1nnc(C)c(=O)[nH]1 the DAPI nuclei signal change (viability), lower = more cytotoxic was 1.64% and the inhibition was -16.3% (inactive).
With COc1ccccc1NC1=NC2(CCCC2)N=C(N)N1 the DAPI nuclei signal change (viability), lower = more cytotoxic was -8.79% and the inhibition was 8.65% (inactive).
With CCN1CCN(C(=O)c2ccccc2N(C)S(=O)(=O)c2ccc(C)cc2)CC1 the DAPI nuclei signal change (viability), lower = more cytotoxic was -0.758% and the inhibition was 7.33% (inactive).
With CN(C)S(=O)(=O)c1cccc(NC(=O)COc2ccc3ccccc3c2)c1 the DAPI nuclei signal change (viability), lower = more cytotoxic was -8.57% and the inhibition was -14% (inactive).
In the case of O=C(OC12CC3CC(CC(C3)C1)C2)c1ccc(NCc2cc(O)ccc2O)cc1, the DAPI nuclei signal change (viability), lower = more cytotoxic is reported as -61.6% and the inhibition is reported as 111% (inactive).
For C=CCC[C@H](Cc1ccc(F)cc1)C(=O)OC[C@H](C)NC(=O)[C@H](CC=C)CC(=O)N(CCO)Cc1ccccc1, the DAPI nuclei signal change (viability), lower = more cytotoxic was -5.64% and the inhibition was 27.4% (inactive).
With O=C(COc1ccc(Br)cc1)OCC(=O)c1ccc[nH]1 the DAPI nuclei signal change (viability), lower = more cytotoxic was 0.498% and the inhibition was -0.551% (inactive).
With Cc1ccccc1Cn1c(C)c(C(=O)NCc2cccc(C(F)(F)F)c2)sc1=O the DAPI nuclei signal change (viability), lower = more cytotoxic was 2.91% and the inhibition was 13.2% (inactive).
With CCCNC(=O)C1(C)CCN(C(=O)c2ccc(F)cc2Cl)C1 (stereo unspecified) the DAPI nuclei signal change (viability), lower = more cytotoxic was 8.17% and the inhibition was 2.28% (inactive).
With Cc1cc(NC(=O)CSc2ncc(C(F)(F)F)cc2Cl)no1 the DAPI nuclei signal change (viability), lower = more cytotoxic was -5.5% and the inhibition was 0.466% (inactive).
In the case of Cc1cc(N/N=C\c2ccc(Br)cc2)nc(-n2nc(C)cc2C)n1, the DAPI nuclei signal change (viability), lower = more cytotoxic is reported as -21.7% and the inhibition is reported as 59% (active).
In the case of Cc1[nH]c2ccccc2c1C(=O)C(=O)NCc1nnnn1-c1cccc(F)c1, the DAPI nuclei signal change (viability), lower = more cytotoxic is reported as 9.45% and the inhibition is reported as -12.5% (inactive).
With COc1cc(Cl)c(C)cc1NC(=O)CSc1nnc(CN2CCCC2)o1 the DAPI nuclei signal change (viability), lower = more cytotoxic was 4.62% and the inhibition was 1.12% (inactive).
With CN(C)CCNC(=O)c1cccc(-c2cnc3c(NC=O)cc(-c4cccc(C(F)(F)F)c4)cn23)c1 the DAPI nuclei signal change (viability), lower = more cytotoxic was -5.39% and the inhibition was 55.2% (active).
In the case of Cc1cccc(C(=O)Nc2nnc(S(=O)(=O)N3CCCCCC3)s2)c1, the DAPI nuclei signal change (viability), lower = more cytotoxic is reported as -4.18% and the inhibition is reported as 6.02% (inactive).
With CCC1CCCCN1C(=S)NC(=O)c1ccco1 (stereo unspecified) the DAPI nuclei signal change (viability), lower = more cytotoxic was -3.85% and the inhibition was -2.4% (inactive).
With CC(=O)Nc1ccc(-c2ccnc3c2CC(C(=O)NC(C)C)O3)cc1 (stereo unspecified) the DAPI nuclei signal change (viability), lower = more cytotoxic was -1.71% and the inhibition was -1.68% (inactive).
With COC(=O)C1C(=O)c2c([nH]c(C(=O)OCCSC)c2C)CC1C (stereo unspecified) the DAPI nuclei signal change (viability), lower = more cytotoxic was -3.66% and the inhibition was 1.54% (inactive).
For CCS(=O)(=O)c1cc([N+](=O)[O-])c(Sc2ccccc2N)s1, the DAPI nuclei signal change (viability), lower = more cytotoxic was -4.87% and the inhibition was 14.6% (inactive).
For Brc1ccc(CN2CC[C@H]3C=CCc4cccc(c43)C2)cc1, the DAPI nuclei signal change (viability), lower = more cytotoxic was 12.5% and the inhibition was -54.7% (inactive).
For CCCOc1ccccc1C1CC(=O)Nc2cc3c(cc21)OCO3 (stereo unspecified), the DAPI nuclei signal change (viability), lower = more cytotoxic was -7.65% and the inhibition was 28.7% (inactive).
In the case of C=CCn1c(CSc2nc3ccccc3s2)nnc1SCC(=O)NCc1ccco1, the DAPI nuclei signal change (viability), lower = more cytotoxic is reported as -7.04% and the inhibition is reported as -5.24% (inactive).
For N#Cc1ccc(-c2ccc3nccn3c2)cc1, the DAPI nuclei signal change (viability), lower = more cytotoxic was 18.4% and the inhibition was -21.5% (inactive).
With CC(=O)Oc1ccc(Cn2c(C)c(C(=O)NCc3ccc(C#N)cc3)sc2=O)cc1 the DAPI nuclei signal change (viability), lower = more cytotoxic was -0.306% and the inhibition was -4.77% (inactive).
For CC(C)(c1ccccc1)c1ccc(OCCN)cc1, the DAPI nuclei signal change (viability), lower = more cytotoxic was 10.8% and the inhibition was 22% (inactive).
With O=C(CSc1c2c(nc3ccc(Cl)cc13)CCCC2)NCc1ccco1 the DAPI nuclei signal change (viability), lower = more cytotoxic was 13.7% and the inhibition was 2.61% (inactive).
For Cc1cccc(NC(=O)c2ccc([N+](=O)[O-])o2)c1, the DAPI nuclei signal change (viability), lower = more cytotoxic was -57.9% and the inhibition was 80.8% (inactive).
In the case of COc1ccc(S(=O)(=O)N2CCc3ccccc32)cc1C(=O)Nc1cc(S(C)(=O)=O)ccc1Cl, the DAPI nuclei signal change (viability), lower = more cytotoxic is reported as -36.5% and the inhibition is reported as 61.6% (active).
For CN(C)S(=O)(=O)c1cccc(NC(=S)NCc2ccc3c(c2)OCO3)c1, the DAPI nuclei signal change (viability), lower = more cytotoxic was 8.91% and the inhibition was -12.9% (inactive).
With COC(C[C@H](O)CC(=O)COCc1ccccc1)OC the DAPI nuclei signal change (viability), lower = more cytotoxic was -39.1% and the inhibition was 53.8% (active).
With COc1cc(NC(=O)c2cncc(-c3ccc(C#N)cc3)c2)cc(C(=O)Nc2cccc(C(F)(F)F)c2)c1 the DAPI nuclei signal change (viability), lower = more cytotoxic was 0.0489% and -1.97% and the inhibition was -19.1% (inactive) and 61.3% (active).
